PubChem BioAssay (NCI)
This is part of a sample that, as a whole, favours compounds with a hit. Of some 83,000 tested, about 20% had one in any assay.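 Results are percent growth after 48 hours of single-concentration exposure. 100 means growth as in untreated cells, lower positive values show inhibition; negative values down to -100 show cell death.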 Activity calls are given as the source filed them.

system: HCT-116 colon; assay: NCI-60 one-dose screen, 48 h (100 = growth as untreated, 0 = no growth, -100 = all killed); details: 10 µM unless noted
Procedure: Growth inhibition of the HCT-116 human tumor cell line is measured as a screen for anti-cancer activity. Cells are grown in 96 well plates and exposed to the test compound for 48 hours. Compounds are tested at a single concentration, which is 10^-5 M for most compounds. The reported endpoint is percent growth (GI% or GIPRCNT), where numbers from 0 - 100% represent growth inhibition, and numbers from -100% - 0 represent cell death. For example, a value of 40 represents 60% growth inhibition. A value of 0 means no net growth occurred over the course of the experiment. A value of -40 indicates 40% of cells at the beginning of the experiment died by the end of the experiment. A value of -100 means all cells are dead at the end of the experiment.
NCI-60 Human Tumor Cell Lines Screen was performed using the standard one-dose NCI protocol, which is described in more detail at https://dtp.cancer.gov/discovery_development/nci-60/default.htm.
Compounds with GIPRCNT values below 10 were considered active. Activity score was based on GIPRCNT using the following formula: […]
Score is 0 for GIPRCNT values of 100 or above, 50 for GIPRCNT values of 0, and 100 for GIPRCNT values of -100.

Structure (SMILES)	growth
COc1cc(C(=O)Nc2ccc(-c3nc4ccccc4[nH]3)cc2)cc(OC)c1OC	24.1% (inactive)
O=C(/C=C/c1cccc(Cl)c1)OCc1ccc2cc1OCC#C/C=C\C#CCO2	89% (inactive)
COc1ccc(CCN2CCC(CN(C)Cc3cnn(-c4ccccc4)c3)CC2)cc1	21.5% (inactive)
Cc1ccc(S(=O)(=O)c2c(COC(=O)c3cccc(C)c3)c(-c3ccccc3)nn2C)cc1	0.235% (active)
NCCOc1ccccc1/C=C1\c2ccccc2-c2ccc([N+](=O)[O-])cc21	-95.3% (active)
COc1ccc(-n2c(C(O)c3ccccc3)nn(CN3CCOCC3)c2=S)cc1 (stereo not given)	105% (inactive)
O=C(c1ccccc1)N(C(=S)NCCc1ccc(Cl)cc1)c1ccccc1	62.2% (inactive)
Cc1ccc(Cn2c(N3CCC(C(=O)NCc4cccs4)CC3)nc3ccccc32)cc1	58.1% (inactive)
COc1cc(/C=C/C(=O)N2c3ccccc3CC2C)c(OC)c2c1OCO2 (stereo not given)	97.2% (inactive)
COc1ccc(S(=O)(=O)N(Cc2ccc3c(n2)C=CC(C)(C)O3)C2CCC2)cc1OC	-5.68% (active)
COc1ccc(/C=C/C(=O)c2ccc3cc(OC)c(OC)cc3c2)cc1OC	16.9% (inactive)
CC1(C)CC2(C)OC2C2(C1)N=NC(=Nc1ccccc1)O2 (stereo not given)	20% (inactive)
Cc1cc(OC(=O)c2ccc([N+](=O)[O-])cc2)nc2[nH]c(=O)sc12	105% (inactive)
CCCCC1CCc2cccc3c(SCC(=O)N(C)c4ccc(Cl)cc4)cc[n+]1c23 (stereo not given)	102% (inactive)
Nc1nc(-c2ccccc2Br)nn1-c1nc2ccccc2s1	103% (inactive)
O=C(Nc1ccc(Cl)cc1)N1CCN(c2ccc3nncn3n2)CC1	-83.4% (active)
O=C1/C(=C/c2cccc(O)c2)COc2ccc(O)cc21	10.1% (inactive)
COc1ccc(/C=c2\sc3n(c2=O)NC2C(N=3)N(C)C(=O)N2C)cc1 (stereo not given)	100% (inactive)
CN1CCN(Cc2ccc(C(=O)Nc3cncc(C#Cc4cnc5cccnn45)c3)cc2C(F)(F)F)CC1	13% (inactive)
CN(C)c1ccc(N=Cc2ccc(N3CCOCC3)cc2)cc1	67.6% (inactive)

Structure (SMILES)	growth
COc1ccc2[nH]c(O)c(N=NC(=O)c3oc4ccccc4c3C)c2c1	-28.6% (active)
O=c1c(-c2nc3ccccc3[nH]2)cc2ccccc2n1Cc1cn(Cc2ccc(N3CCOCC3)cc2)nn1	83.6% (inactive)
CSc1nc2c(c(=O)[nH]1)N=C1c3ccccc3C(=O)C1C(c1ccc(F)cc1)N2 (stereo not given)	48.4% (inactive)
CC(=O)c1ccc(Nc2nc(NCCO)nc(Nc3ccc(Cl)cc3)n2)cc1	98.4% (inactive)
CCN1CCN(c2cc(C)c3cc(NC(=O)c4ccc(OC)c(OC)c4)ccc3n2)CC1	26.3% (inactive)
O=Cc1c(OCc2cnnn2CC(=O)Nc2ccc(Br)cc2)ccc2ccccc12	101% (inactive)
COC(=O)[C@H](NC(=O)C1(C)CCC[C@]2(C)[C@H]3C[C@H]4C(C(C)C)=C[C@]3(CC[C@@H]12)[C@@H]1C(=O)CCC(=O)[C@@H]14)C(C)C (stereo not given in full)	106% (inactive)
NCCNc1nc2ccccc2c2c(=O)c3cc(F)cc(Cl)c3sc12	-89.6% (active)
NC(=O)CSc1nc(-c2ccc(F)cc2)cc(-c2ccco2)n1	98% (inactive)
CN1CCN(Cc2ccc(NC(=O)c3[nH]ncc3Nc3cc(OC4CCCC4)ncn3)cc2)CC1	4.66% (active)
COc1ccc(-c2nocc2-c2cccs2)cc1	103% (inactive)
CNC(=O)c1cc(Oc2ccc(CC(=O)Nc3cc(C(C)(C)C)cn3C)cc2)ccn1	54.3% (inactive)
N#C/C(=C\c1c(-c2ccccc2)[nH]c2ccccc12)C(=O)c1ccccc1	30.4% (inactive)
CCOc1cccc(/C=N/NC(=O)C(=O)Nc2cccc(C(F)(F)F)c2)c1O	32% (inactive)
COCCN(C(=O)Cc1cccs1)C(C(=O)NCc1ccc(OC)cc1)c1ccc(C(C)C)cc1 (stereo not given)	68.7% (inactive)
COc1cc(C(C)n2cc(-c3ccccc3)nn2)ccc1OC1CCCCC1 (stereo not given)	42.5% (inactive)
O=C(CN1C=NC2C(N3CCOCC3)=NC=NC21)c1ccc(Br)cc1 (stereo not given)	103% (inactive)
O=C(N=Nc1c(O)[nH]c2ccccc12)c1oc2ccccc2c1CN1CCN(c2ccccc2)CC1	-53.1% (active)
O=c1oc2ccc(I)cc2c(=O)n1-c1ccc(I)cc1F	2.66% (active)
CCN(CC)c1cc(C)c2cc(NC(=O)c3cccc(OC)c3)ccc2n1	70.1% (inactive)
